Reference: PubChem BioAssay (Tox21)
Several values for one entry are separate records, joined by “and”; a condition that tells them apart may be missing. Equal entries are not always repeated. Results filed as inconclusive are left out. Activity calls are given as the source filed them. Unless noted, calls come from the whole dose curve; as a rule, active = well fitted curve in the direction sought with a large enough effect in the repeat runs; inconclusive = weak or mixed curves; inactive = no such curve, though single readings can be large; an effect the other way counts as inactive or inconclusive.

Columns and labels:
[1] = qHTS assay to identify small molecule agonists of the hypoxia (HIF-1) signaling pathway - cell viability counter screen (AID 1224844; calls by dose curve; note: nearly all actives have a fitted effect of over 50% in size; note: potency is the fitted concentration of half-maximal effect); conditions: HRE-bla ME-180 viability, CellTiter-Glo luminescence, 17 h; series mostly up to 76.8 µM
Outline: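 HRE-bla ME-180; 0.5% dFBS; cpd 17 h, 37C, 5% CO2; CellTiter-Glo lum., 30 min RT, post-FRET read, same wells.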

[2] = qHTS assay to identify small molecule agonists of H2AX - cell viability counter screen (AID 1224847; calls by dose curve; note: nearly all actives have a fitted effect of over 30% in size; note: potency is the fitted concentration of half-maximal effect); conditions: CHO-K1 viability, CellTiter-Glo luminescence, 3 h; series mostly up to 154 µM
Outline: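 We seed wild-type CHO-K1 cells overnight, treat them for 3 hr at 37C with compounds in 15-concentration series, and quantify remaining viability by CellTiter-Glo luminescence.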

[3] = qHTS assay to identify small molecule antagonists of the estrogen related receptor (ERR) signaling pathway from Tox21 library (AID 1224848); conditions: ERR reporter cell line, luciferase antagonist mode, 18 h; series mostly up to 92.4 µM; note: nearly all actives have a fitted effect of over 50% in size; note: potency is the fitted concentration of half-maximal effect
Outline: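 Tox21 10K compounds in DMSO tested for ERR pathway antagonism in NTP's ERR cell line; 18 h, 37 C exposure; ONE-Glo luminescence.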

[4] = qHTS assay to identify small molecule agonists of the estrogen related receptor (ERR) signaling pathway from Tox21 library (AID 1224849; calls by dose curve; note: nearly all actives have a fitted effect of over 15% in size); conditions: ERR reporter cell line, ONE-Glo luciferase, 18 h; at 92.4 µM (top of the series) unless noted
Outline: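 Tox21 compounds tested for ERR agonism in an NTP reporter cell line: 18 h treatment at 37 C, then ONE-Glo luminescence.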

[5] = A CellTox Green Cytotoxicity Assay to monitor cytotoxicity in HEK293 cells - 0 hour (AID 1224869); conditions: CellTox Green fluorescence; series mostly up to 76.8 µM; note: nearly all actives have a fitted effect of over 50% in size
Outline: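 Tox21 screen in HEK293: membrane-impermeant cyanine dye fluoresces on binding dead-cell DNA; compound pinned 5 h post-seeding, plates held at 37 C, signal read repeatedly through 40 h.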

[6] = qHTS assay to identify small molecule agonists of the hypoxia (HIF-1) signaling pathway (AID 1224846; active = well fitted activation curve with a large enough effect in the signal ratio in the repeat runs, not every such curve was filed as active; the % refers to the signal ratio); conditions: HRE-bla ME-180 cells, beta-lactamase ratio, 17 h; series mostly up to 76.8 µM
Outline: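 Reporter induction in HRE-bla ME-180 cells is taken as agonism: cells sit 5 hrs after plating, receive compounds or DMSO only, incubate 17 hrs at 37C under 5% CO2, and are loaded with CCF4-AM for beta-lactamase FRET measurement.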

[7] = qHTS RealTime-Glo MT Cell Viability Assay in HEK293 cells - 32 hour (AID 1224868); conditions: RealTime-Glo luminescence; series mostly up to 76.8 µM; note: nearly all actives have a fitted effect of over 50% in size; note: potency is the fitted concentration of half-maximal effect
Outline: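 Tox21 10K qHTS, HEK293, 600 cells/well, RealTime-Glo reagent co-dispensed with cells; 5 h preincubation, compound by pintool, 37 C, luminescence at 0–40 h.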

[8] = qHTS RealTime-Glo MT Cell Viability Assay in HepG2 cells - 40 hour (AID 1224870); conditions: RealTime-Glo luminescence; series mostly up to 76.8 µM; note: nearly all actives have a fitted effect of over 50% in size; note: potency is the fitted concentration of half-maximal effect
Outline: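 HepG2 cells mixed with RealTime-Glo MT reagents (NanoLuc plus cell-permeant prosubstrate) were seeded at 600 cells/well, incubated 5 h at 37 C/5% CO2, then pinned with compounds in DMSO; nonlytic luminescence tracked viability during 40 h treatment.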

[9] = qHTS RealTime-Glo MT Cell Viability Assay in HepG2 cells - 24 hour (AID 1224867); conditions: RealTime-Glo luminescence; series mostly up to 76.8 µM; note: nearly all actives have a fitted effect of over 50% in size; note: potency is the fitted concentration of half-maximal effect
Outline: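 Cells + NanoLuc/prosubstrate dispensed (600 cells/well) → 5 h at 37 C/5% CO2 → compounds in DMSO transferred → 40 h incubation at 37 C, luminescence read at 0, 8, 16, 24, 32, 40 h.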

[10] = qHTS assay to identify small molecule agonists of H2AX (AID 1224845; active = well fitted activation curve with a large enough effect in the signal ratio in the repeat runs, not every such curve was filed as active; the % refers to the signal ratio); conditions: CHO-K1 phospho-H2AX Ser139 HTRF, 3 h; series mostly up to 154 µM
Outline: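 Wild-type CHO-K1 cells plated overnight, then exposed 3 hr at 37C to compounds at 15 concentrations (0.76% DMSO). Lysed, then HTRF anti-pH2AX(S139)-cryptate/anti-H2AX-d2 detection after 24 hr at room temperature; emissions 665 and 620 nm.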
% is set by controls: 0 for no effect and ±100 for the full control effect.

ClP(Cl)(Cl)(Cl)Cl
inactive: Potency [1] | Potency [2] | Potency [3] | activity change, positive = activation [4] 0.0891% | Potency [5]

Nc1ccc(N=Nc2ccc(-c3ccc(N=Nc4c(S(=O)(=O)O)cc5cc(S(=O)(=O)O)c(N=Nc6ccccc6)c(O)c5c4N)cc3)cc2)c(N)c1
inactive: Potency [1] | outcome [6] | Potency [7] | Potency [5] | Potency [8]
active: Potency [2] 11.5 µM

IC(I)=C(I)I
active: Potency [1] 11 µM | Potency [2] 31.8 µM | Potency [3] 19.3 µM | Potency [7] 6.92 µM | Potency [8] 0.347 µM
inactive: activity change, positive = activation [4] -75.2% | Potency [5]

C/C(=C\c1ccccc1)[N+](=O)[O-]
active: Potency [1] 38.9 µM | Potency [3] 24.3 µM
inactive: outcome [6] | activity change, positive = activation [4] -68.3% | Potency [5]

CC(C)(OO)c1ccccc1
inactive: Potency [1] | outcome [6] | Potency [2] | Potency [3] | activity change, positive = activation [4] 4.39% | Potency [9] | Potency [7] | Potency [5] | Potency [8]

CC[C@H]1C[C@H]2[C@@H]3CCC4=CC(=O)CC[C@@H]4[C@H]3CC[C@]2(C)[C@H]1O
inactive: Potency [1] | outcome [6] | Potency [2] | activity change, positive = activation [4] -38.2% [at 42.5 µM] | Potency [9] | Potency [5]
active: Potency [3] 29.8 µM

CCOP(=S)(OCC)Oc1cc(Cl)c(Br)cc1Cl
inactive: Potency [1] | outcome [6] | Potency [7] | Potency [5] | Potency [8]

CN(C)c1ccc(N(C)C)cc1
inactive: Potency [1] | outcome [6] | Potency [9] | Potency [5] | Potency [8]

NC(=O)CI
active: Potency [1] 35 µM | Potency [9] 13.9 µM | Potency [8] 6.22 µM
inactive: Potency [10] | Potency [3] | activity change, positive = activation [4] -20% | Potency [5]

C[C@@H]1CC[C@H]2[C@@H](C)C(=O)O[C@@H]3O[C@@]4(C)CC[C@@H]1[C@]32OO4
active: Potency [3] 0.944 µM
inactive: Potency [1] | outcome [6] | Potency [2] | activity change, positive = activation [4] -38.3% [at 42.5 µM] | Potency [9] | Potency [7] | Potency [5]

C=CC(=O)OCCCCO
inactive: Potency [1] | Potency [2] | Potency [3] | Potency [9] | Potency [7] | Potency [5] | Potency [8]
active: activity change, positive = activation [4] 68.3%

O=S1OC[C@@H]2[C@H](CO1)[C@]1(Cl)C(Cl)=C(Cl)[C@@]2(Cl)C1(Cl)Cl (some centres undefined)
active: Potency [1] 43.6 µM | Potency [2] 20.1 µM
inactive: Potency [5] | Potency [8]

O=S1(=O)OC(c2cc(Br)c(O)c(Br)c2)(c2cc(Br)c(O)c(Br)c2)c2ccccc21
active: Potency [1] 6.34 µM | Potency [2] 8.23 µM
inactive: outcome [6] | Potency [7] | Potency [5] | Potency [8]

O=C1C(=O)c2cccc3cccc1c23
inactive: Potency [1] | outcome [6] | Potency [2] | Potency [9] | Potency [5]
active: Potency [8] 17.4 µM

N#C/C(N)=C(/N)C#N
inactive: Potency [1] | outcome [6] | Potency [2] | Potency [3] | activity change, positive = activation [4] 0.178% | Potency [9] | Potency [7] | Potency [5] | Potency [8]

O=C(N[C@H](c1ccccc1)[C@@H]1CN2CCC1CC2)c1c(Cl)ccc(C(F)(F)F)c1Cl
active: Potency [2] 182 µM | Potency [3] 39.2 µM | Potency [7] 70.2 µM
inactive: Potency [1] | outcome [6] | activity change, positive = activation [4] -42.3% | Potency [5] | Potency [8]

C[C@]12CC[C@H]3[C@@H](CCC4=CC(=O)CC[C@@H]43)[C@@H]1CC[C@@H]2OC(=O)CCC1CCCCC1
inactive: Potency [1] | outcome [6] | Potency [9] | Potency [7] | Potency [5] | Potency [8]

c1cc2ccc3cccc4ccc(c1)c2c34
active: Potency [3] 50.9 µM
inactive: Potency [1] | Potency [2] | activity change, positive = activation [4] -47.4% | Potency [9] | Potency [7] | Potency [5] | Potency [8]

Cn1sc(Cl)cc1=O
inactive: Potency [1] | outcome [6] | Potency [2] | Potency [3] | activity change, positive = activation [4] 1.6% | Potency [9] | Potency [7] | Potency [5] | Potency [8]

CCOP(=S)(Oc1ccc([N+](=O)[O-])cc1)c1ccccc1 (centres undefined)
inactive: Potency [1] | Potency [10] | Potency [3] | Potency [9] | Potency [7] | Potency [5] | Potency [8]
active: activity change, positive = activation [4] 24.4%

O=C(CBr)OCc1ccccc1
inactive: Potency [1] | outcome [6] | Potency [2] | Potency [7] | Potency [5] | Potency [8]

COP(=O)(OC)O/C(=C/Cl)c1cc(Cl)c(Cl)cc1Cl
active: Potency [3] 22.9 µM
inactive: Potency [1] | Potency [10] | activity change, positive = activation [4] -67.5% | Potency [9] | Potency [5] | Potency [8]

O=C(CBr)c1ccccc1
inactive: Potency [1] | outcome [6] | Potency [2] | Potency [9] | Potency [7] | Potency [5] | Potency [8]

CCOP(=O)(OCC)SCCSCC
inactive: Potency [1] | Potency [2] | Potency [3] | activity change, positive = activation [4] -5.82% and 8.45% | Potency [9] | Potency [7] | Potency [5] | Potency [8]
